Source: PubChem BioAssay (Tox21)
Results filed as inconclusive are left out. The source made the active and inactive calls. Unless noted, the call rests on the fitted dose curve; in most records, active means well fitted curve in the direction sought with a large enough effect in the repeat runs; inconclusive means weak or mixed curves; inactive means no such curve, though single readings can be large; an effect the other way counts as inactive or inconclusive.

How the values were obtained:
[1] = target: Progesterone receptor (Homo sapiens) (UniProt P06401); assay: qHTS assay to identify small molecule antagonists of the progesterone receptor (PR) signaling pathway (AID 1346795; active means well fitted inhibition curve with a large enough effect in the signal ratio in the repeat runs, not every such curve was filed as active; the % refers to the signal ratio)
Chain of Progesterone receptor (Homo sapiens) (P06401 whole entry, looked up): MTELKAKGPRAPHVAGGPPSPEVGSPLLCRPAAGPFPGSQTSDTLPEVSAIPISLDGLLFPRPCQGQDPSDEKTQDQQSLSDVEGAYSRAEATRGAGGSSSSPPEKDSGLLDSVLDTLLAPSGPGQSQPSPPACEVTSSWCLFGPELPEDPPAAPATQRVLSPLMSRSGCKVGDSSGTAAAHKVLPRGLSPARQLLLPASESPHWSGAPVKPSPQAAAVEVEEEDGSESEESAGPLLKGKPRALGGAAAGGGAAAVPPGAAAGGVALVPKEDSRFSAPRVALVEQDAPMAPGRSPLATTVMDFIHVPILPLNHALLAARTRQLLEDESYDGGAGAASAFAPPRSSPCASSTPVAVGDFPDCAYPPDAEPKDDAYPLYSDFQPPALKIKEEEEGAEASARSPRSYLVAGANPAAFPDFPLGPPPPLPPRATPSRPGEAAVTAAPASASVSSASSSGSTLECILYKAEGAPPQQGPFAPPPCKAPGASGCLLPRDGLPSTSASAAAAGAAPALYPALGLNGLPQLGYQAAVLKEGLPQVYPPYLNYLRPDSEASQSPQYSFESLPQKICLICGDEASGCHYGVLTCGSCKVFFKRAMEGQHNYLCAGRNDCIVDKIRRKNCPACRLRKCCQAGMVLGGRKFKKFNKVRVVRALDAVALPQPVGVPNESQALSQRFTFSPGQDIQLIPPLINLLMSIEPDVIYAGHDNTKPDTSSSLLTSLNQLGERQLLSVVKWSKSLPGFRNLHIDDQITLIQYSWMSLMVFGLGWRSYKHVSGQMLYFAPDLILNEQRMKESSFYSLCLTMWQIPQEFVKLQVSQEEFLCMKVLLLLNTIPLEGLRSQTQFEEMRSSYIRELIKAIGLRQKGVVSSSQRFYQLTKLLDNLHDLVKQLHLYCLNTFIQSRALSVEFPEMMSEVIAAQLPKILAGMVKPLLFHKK
Outline: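 Beta-lactamase reporter, HEK293T PR-UAS-bla line; 2% charcoal-stripped FBS; 6 hr pre-incubation, 37C/5% CO2. Compound + R5020 1 nM final, 16 hr. LiveBLAzer B/G FRET substrate, 2 hr RT; fluorescence intensity read.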

[2] = qHTS assay to identify small molecule antagonists of the progesterone receptor (PR) signaling pathway - cell viability counter screen (AID 1346798); further: series mostly up to about 92 µM; nearly all actives have a fitted effect of over 50% in size
Outline: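 Luminescence readout (CellTiter-Glo, 30 min, RT) of viability in PR-UAS-bla HEK293T cells exposed to compound and R5020 agonist for 16 hr at 37C, 5% CO2; run in the same wells as the beta-lactamase reporter read.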

[3] = qHTS assay to identify small molecule agonists of the progesterone receptor (PR) signaling pathway - cell viability counter screen (AID 1346799; calls by dose curve; further: nearly all actives have a fitted effect of over 45% in size)
Outline: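 HEK293T PR-UAS-bla, 3,000 cells/well, 2% charcoal-stripped FBS; 6 h settle, compound 16 h at 37C/5% CO2; LiveBLAzer 2 h RT, then CellTiter-Glo 30 min RT, luminescence read.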

[4] = qHTS assay to identify small molecule antagonists of the TGF-beta/Smad signaling pathway - cell viability counter screen (AID 1346824); further: nearly all actives have a fitted effect of over 50% in size
Outline: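 SBE-bla HEK 293T cells, incubated overnight, then compound plus 0.25 ng/mL TGF-beta1 (stock added) for 5 hr at 37 C. Viability was read in the same wells by CellTiter-Glo luminescence after 30 min at room temperature.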

[5] = qHTS assay to identify small molecule agonists of the TGF-beta/Smad signaling pathway - cell viability counter screen (AID 1346829); further: top concentration of the series differs between compounds; nearly all actives have a fitted effect of over 45% in size
Outline: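 Tox21 qHTS format: SBE-bla HEK 293T cells treated with DMSO-dissolved compounds for 5 hr; CellTiter-Glo luminescence after 30 min at room temperature.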

[6] = qHTS assay to identify small molecule agonists of the TGF-beta/Smad signaling pathway (AID 1346859; active means well fitted activation curve with a large enough effect in the signal ratio in the repeat runs, not every such curve was filed as active; the % refers to the signal ratio; further: series mostly up to about 77 µM)
Outline: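 Read-out: fluorescence at 460 and 530 nm (405 nm excitation) after a 2 hr room-temperature incubation with beta-lactamase FRET substrate. SBE-bla HEK 293T cells had been treated with test compounds for 5 hr at 37 C.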

[7] = target: Thyrotropin-releasing hormone receptor (Homo sapiens) (UniProt P34981); assay: qHTS assay to identify small molecule antagonists of the thyrotropin-releasing hormone receptor (TRHR) signaling pathway (AID 1346877; active means well fitted inhibition curve with a large enough effect in the repeat runs, not every such curve was filed as active; further: series mostly up to about 51 µM)
Chain of Thyrotropin-releasing hormone receptor (Homo sapiens) (P34981 whole entry, looked up): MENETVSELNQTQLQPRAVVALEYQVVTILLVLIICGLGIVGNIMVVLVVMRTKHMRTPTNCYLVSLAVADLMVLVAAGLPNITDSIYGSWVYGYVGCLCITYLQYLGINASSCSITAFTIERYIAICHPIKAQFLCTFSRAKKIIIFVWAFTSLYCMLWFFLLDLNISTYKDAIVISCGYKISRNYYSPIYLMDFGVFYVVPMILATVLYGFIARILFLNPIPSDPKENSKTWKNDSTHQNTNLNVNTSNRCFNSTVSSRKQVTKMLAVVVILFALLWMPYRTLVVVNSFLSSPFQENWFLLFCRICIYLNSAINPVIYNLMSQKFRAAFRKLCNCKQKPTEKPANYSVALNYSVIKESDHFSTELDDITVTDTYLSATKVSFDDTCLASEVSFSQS
Outline: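 Following an 18 h incubation at 37 °C and a 2 h calcium dye load, TRHR-HEK293 cells were exposed to compound (5 min, room temperature) and challenged with TRH, 1 nM final.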

[8] = target: Thyrotropin-releasing hormone receptor (Homo sapiens) (UniProt P34981); assay: qHTS assay to identify small molecule agonists of the thyrotropin-releasing hormone receptor (TRHR) signaling pathway (AID 1346891; calls by dose curve;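 further: HEK293 cells expressing TRHR with calcium dye readout; series mostly up to about 58 µM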)
Outline: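 HEK293/TRHR cells, 1500 per well, 18 h 37 °C; Ca dye 2 h 37 °C; pin-tool compound addition (agonist mode); kinetic fluorescence 3 min, 1 s reads; 15 concentrations, triplicate.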

[9] = Human pregnane X receptor (PXR) small molecule agonists, qHTS cell viability counter screen (AID 1346977); further: nearly all actives have a fitted effect of over 50% in size
Outline: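 Fluorescence read-out (CellTiter-Fluor) of viability in PXR-Luc HepG2 cells, multiplexed with the luciferase agonist read. Compounds in DMSO added after 5hr plating; 24hr total exposure at 37C, 5% CO2.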

[10] = Caspase-3/7 induction in HepG2 cells by small molecules, qHTS assay (AID 1346978); further: nearly all actives have a fitted effect of over 15% in size
Outline: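 Wild-type HepG2 cells, 2,000/well, settled 5 hr at 37 C and 5% CO2, then compound-treated for 17 hr; caspase-3/7 activity read by luminescent Caspase-Glo 3/7 after 30 min at room temperature.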

[11] = Caspase-3/7 induction in CHO-K1 cells by small molecules, qHTS cell viability counter screen (AID 1346979); further: nearly all actives have a fitted effect of over 35% in size; further: potency means the concentration at half of the fitted maximal effect
Outline: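 CHO-K1 wt, 1,500 cells/well; 5hr pre-incubation 37C/5% CO2; compound pin transfer (DMSO); 16hr exposure; CellTiter-Fluor added, 1hr, fluorescence read.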

[12] = Caspase-3/7 induction in CHO-K1 cells by small molecules, qHTS assay (AID 1346980); further: nearly all actives have a fitted effect of over 15% in size
Outline: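 Wild-type CHO-K1 cells exposed to compounds for 17hr at 37 C, 5% CO2. Caspase-3/7 activity then measured by Caspase-Glo 3/7 luminescence after 30min at room temperature.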

[13] = Caspase-3/7 induction in HepG2 cells by small molecules, qHTS cell viability counter screen (AID 1346981); further: series mostly up to about 92 µM; nearly all actives have a fitted effect of over 30% in size
Outline: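 Viability determined by CellTiter-Fluor fluorescence in HepG2 wells also used for the luminescent Caspase-Glo 3/7 read. Compounds were present for 16 hr at 37 C, 5% CO2 before reagent addition.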

[14] = target: Nuclear receptor subfamily 1 group I member 2 (Homo sapiens) (UniProt O75469); assay: Human pregnane X receptor (PXR) small molecule agonists, qHTS assay (AID 1346982); further: nearly all actives have a fitted effect of over 35% in size
Chain of Nuclear receptor subfamily 1 group I member 2 (Homo sapiens) (O75469 whole entry, looked up): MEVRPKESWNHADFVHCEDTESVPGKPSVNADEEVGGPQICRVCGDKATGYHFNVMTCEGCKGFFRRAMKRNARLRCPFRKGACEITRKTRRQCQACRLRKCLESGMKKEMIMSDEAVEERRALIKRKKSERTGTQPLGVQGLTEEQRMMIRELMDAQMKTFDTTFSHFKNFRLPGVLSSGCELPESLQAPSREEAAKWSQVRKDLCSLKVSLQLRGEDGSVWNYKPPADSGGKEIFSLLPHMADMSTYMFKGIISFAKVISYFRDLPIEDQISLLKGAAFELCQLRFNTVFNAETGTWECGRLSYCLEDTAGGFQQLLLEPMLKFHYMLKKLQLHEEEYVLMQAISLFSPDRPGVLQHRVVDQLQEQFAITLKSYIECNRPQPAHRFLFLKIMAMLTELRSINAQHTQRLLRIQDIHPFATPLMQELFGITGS
Outline: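 Compound-induced hPXR transactivation of a CYP3A4 luciferase reporter was scored in HepG2 PXR-Luc cells over 24 hr at 37 C, 5% CO2, by luminescence.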

[15] = target: Cytochrome P450 2C19 (Homo sapiens) (UniProt P33261); assay: Cytochrome P450 Family 2 Subfamily C Member 19 (CYP2C19) small molecule antagonists: luciferase reporter qHTS assay (AID 1671197); further: series mostly up to about 120 µM; nearly all actives have a fitted effect of over 65% in size
Chain of Cytochrome P450 2C19 (Homo sapiens) (P33261 whole entry, looked up): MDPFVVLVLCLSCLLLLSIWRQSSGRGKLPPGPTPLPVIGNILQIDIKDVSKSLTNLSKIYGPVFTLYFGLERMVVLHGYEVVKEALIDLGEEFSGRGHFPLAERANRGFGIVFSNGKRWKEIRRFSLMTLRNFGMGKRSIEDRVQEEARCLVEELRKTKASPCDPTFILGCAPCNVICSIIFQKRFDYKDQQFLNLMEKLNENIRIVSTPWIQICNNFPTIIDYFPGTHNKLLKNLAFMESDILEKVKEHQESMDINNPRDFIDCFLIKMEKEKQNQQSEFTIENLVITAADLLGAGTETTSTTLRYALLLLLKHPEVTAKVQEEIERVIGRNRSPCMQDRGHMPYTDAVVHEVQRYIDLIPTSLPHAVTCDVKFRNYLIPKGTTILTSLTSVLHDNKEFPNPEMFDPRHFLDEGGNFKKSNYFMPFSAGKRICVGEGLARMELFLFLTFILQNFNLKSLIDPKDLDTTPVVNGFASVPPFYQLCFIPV
Outline: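 Relative luminescence units recorded 20 min after the detection reagent stopped a 1 h, 37C CYP2C19 reaction on proluciferin substrate, which was started by NADPH regeneration following 10 min room-temperature compound preincubation; ketoconazole positive control.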

[16] = target: Cytochrome P450 2C9 (Homo sapiens) (UniProt P11712); assay: Cytochrome P450 Family 2 Subfamily C Member 9 (CYP2C9) small molecule antagonists: luciferase reporter qHTS assay (AID 1671198); further: nearly all actives have a fitted effect of over 50% in size; further: potency means the concentration at half of the fitted maximal effect
Chain of Cytochrome P450 2C9 (Homo sapiens) (P11712 whole entry, looked up): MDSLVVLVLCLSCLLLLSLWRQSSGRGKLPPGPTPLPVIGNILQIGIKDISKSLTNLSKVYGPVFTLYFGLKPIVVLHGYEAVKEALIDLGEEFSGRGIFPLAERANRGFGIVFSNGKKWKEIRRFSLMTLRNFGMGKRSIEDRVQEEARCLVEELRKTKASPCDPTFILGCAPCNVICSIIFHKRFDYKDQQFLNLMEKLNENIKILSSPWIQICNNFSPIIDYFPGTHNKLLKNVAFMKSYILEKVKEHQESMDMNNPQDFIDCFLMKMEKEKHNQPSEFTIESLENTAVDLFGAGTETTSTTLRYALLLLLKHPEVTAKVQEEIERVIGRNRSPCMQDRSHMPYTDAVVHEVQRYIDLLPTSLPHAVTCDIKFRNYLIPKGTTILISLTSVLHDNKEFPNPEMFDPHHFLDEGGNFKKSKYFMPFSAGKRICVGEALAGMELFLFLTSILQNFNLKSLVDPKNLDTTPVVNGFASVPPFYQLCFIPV
Outline: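 P450-Glo proluciferin substrate with CYP2C9 enzyme; 10 min RT preincubation, then NADPH regeneration 1 h at 37C; luciferin detection reagent 20 min RT, luminescence in relative luminescence units.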

[17] = target: Cytochrome P450 2D6 (Homo sapiens) (UniProt P10635); assay: Cytochrome P450 Family 2 Subfamily D Member 6 (CYP2D6) small molecule antagonists: luciferase reporter qHTS assay (AID 1671196)
Chain of Cytochrome P450 2D6 (Homo sapiens) (P10635 whole entry, looked up): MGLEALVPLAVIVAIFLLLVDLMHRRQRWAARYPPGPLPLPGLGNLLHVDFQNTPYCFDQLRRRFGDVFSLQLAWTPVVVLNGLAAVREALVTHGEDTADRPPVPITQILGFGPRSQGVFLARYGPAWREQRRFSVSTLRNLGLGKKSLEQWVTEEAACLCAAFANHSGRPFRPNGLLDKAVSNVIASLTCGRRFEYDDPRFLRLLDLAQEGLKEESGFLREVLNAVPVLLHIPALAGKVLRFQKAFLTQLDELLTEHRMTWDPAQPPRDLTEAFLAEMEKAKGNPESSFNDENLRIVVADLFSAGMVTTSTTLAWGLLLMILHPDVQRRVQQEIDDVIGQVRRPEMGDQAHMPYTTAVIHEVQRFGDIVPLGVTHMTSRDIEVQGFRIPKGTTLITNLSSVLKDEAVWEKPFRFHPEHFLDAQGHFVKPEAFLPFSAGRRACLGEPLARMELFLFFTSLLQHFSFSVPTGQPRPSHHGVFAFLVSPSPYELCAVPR
Outline: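 Each well received CYP2D6 with its proluciferin substrate and chemical, sat 10 min, then got NADPH regeneration solution for 1 h at room temperature. Luminescence in RLU served as the activity measure.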

[18] = target: Nuclear receptor subfamily 1 group I member 2 (Homo sapiens) (UniProt O75469); assay: CYP3A4 induction through human pregnane X receptor (PXR) by small molecules, qHTS assay (AID 1346984); further: nearly all actives have a fitted effect of over 40% in size
Outline: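 Readings come from a luciferase reporter: DPX-2 cells, which are HepG2 cotransfected with PXR and a CYP3A4-promoter construct, were exposed to test compounds for 24 h at 37C before One-Glo detection.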

[19] = target: Nuclear receptor subfamily 1 group I member 2 (Homo sapiens) (UniProt O75469); assay: Human pregnane X receptor (PXR) activation by small molecules, qHTS assay (AID 1346985); further: nearly all actives have a fitted effect of over 40% in size
Outline: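 DPX-2 cells (HepG2 co-transfected with a PXR response element and a CYP3A4-promoter luciferase construct) were seeded at 2,000 per well, rested 5 hr at 37C, then exposed to DMSO-dissolved compounds for 24 hr. Activation was read as luciferase luminescence.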

Measured: Potency

CCN(CC)c1cccc(C)c1
inactive: [1] | [2] | [3] | [4] | [5] | [6] | [7] | [8] | [9] | [10] | [11] | [12] | [13] | [14] | [15] | [16]

CCc1cccc(CC)c1NC(=O)C(=O)O
inactive: [1] | [2] | [3] | [4] | [5] | [6] | [7] | [8] | [9] | [10] | [11] | [12] | [13] | [14] | [17] | [15] | [16]

C#CC(O)CCC (stereo not drawn)
inactive: [1] | [2] | [3] | [4] | [5] | [6] | [7] | [8] | [9] | [10] | [11] | [12] | [13] | [14] | [17] | [15] | [16]

CC(C)(C)c1cc(CCC(=O)NCCCCCCNC(=O)CCc2cc(C(C)(C)C)c(O)c(C(C)(C)C)c2)cc(C(C)(C)C)c1O
active: [16] 1.42 µM
inactive: [1] | [2] | [3] | [4] | [5] | [6] | [7] | [8] | [9] | [10] | [11] | [12] | [13] | [14] | [17]

CCCC(C)CCC(C)=O (stereo not drawn)
inactive: [1] | [2] | [3] | [4] | [5] | [6] | [7] | [8] | [9] | [10] | [11] | [12] | [13] | [14] | [17] | [16]

CCc1c(Br)c(Br)c(Br)c(Br)c1Br
inactive: [1] | [2] | [3] | [4] | [5] | [6] | [7] | [8] | [9] | [10] | [11] | [12] | [13] | [14] | [17] | [15] | [16]

NC(=O)C(=O)N/N=C/c1ccc([N+](=O)[O-])o1
inactive: [1] | [2] | [3] | [4] | [5] | [6] | [7] | [8] | [9] | [10] | [12] | [13] | [14] | [18] | [19] | [17] | [15]
active: [11] 23.7 µM

C=C(C)CCCC
inactive: [1] | [2] | [3] | [4] | [5] | [6] | [7] | [8] | [9] | [10] | [11] | [12] | [13] | [14] | [17] | [16]

CCOCN(C(=O)CS(=O)(=O)O)c1c(C)cccc1CC
inactive: [1] | [2] | [3] | [4] | [5] | [6] | [7] | [8] | [9] | [10] | [11] | [12] | [13] | [14] | [17]

O=c1cccc[nH]1
inactive: [1] | [2] | [3] | [4] | [5] | [6] | [7] | [8] | [9] | [10] | [11] | [12] | [13] | [14] | [17] | [16]

CCOCOCC
inactive: [1] | [2] | [3] | [4] | [5] | [6] | [7] | [8] | [9] | [10] | [11] | [12] | [13] | [14] | [17] | [15] | [16]

NCCCC(O)(P(=O)(O)O)P(=O)(O)O
inactive: [1] | [2] | [3] | [4] | [5] | [6] | [7] | [8] | [9] | [10] | [11] | [12] | [13]

CCCCN(C)C
inactive: [1] | [2] | [3] | [4] | [5] | [6] | [7] | [8] | [9] | [10] | [11] | [12] | [13] | [14] | [17] | [15] | [16]

C=CC(=O)OCCC#N
inactive: [1] | [2] | [3] | [4] | [5] | [6] | [7] | [8] | [9] | [10] | [12] | [13] | [14] | [17] | [15] | [16]
active: [11] 61.5 µM
